Experimental data published in PubChem BioAssay (NCATS).
Values joined by “and” are separate entries in the source; they are usually repeats but may differ in a detail not shown here. Equal entries are not always repeated. Records with an inconclusive call do not appear. Active and inactive are the calls of the source. The call rests on the fitted dose curve; in most records, active means well fitted inhibition curve with a large enough effect; inconclusive means small, poorly fitted or top-dose-only effect; inactive means flat fitted curve, though single readings scatter.

Experiments:
[1] = test system: CRL-7250; test: Cytotoxic Profiling of Annotated Libraries Using Quantitative High-Throughput Screening (AID 1296008); settings: Five cell lines viability, CellTiter-Glo ATP luminescence, 48-72 h; max response: active compounds read low; on max response: on the % scale 0 is the no-effect control and ±100 the full control effect
How it was run: (§1)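 Compounds were pin-transferred onto cells and incubated 48 or 72 hr at 37 degree Celsius, 95% humidity. CellTiter-Glo was added, plates sat 10 min at room temperature, then ATP-coupled luminescence was imaged as the viability read-out.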

[2] = test system: HEK293; test: as above; settings: Five cell lines viability, CellTiter-Glo ATP luminescence, 48-72 h; max response: active compounds read low
How it was run: as §1

[3] = test system: HaCat; test: as above; settings: Five cell lines viability, CellTiter-Glo ATP luminescence, 48-72 h; max response: active compounds read low
How it was run: as §1

[4] = test system: KB-3-1; test: as above; settings: Five cell lines viability, CellTiter-Glo ATP luminescence, 48-72 h; max response: active compounds read low
How it was run: as §1

[5] = test system: NIH3T3; test: as above; settings: Five cell lines viability, CellTiter-Glo ATP luminescence, 48-72 h; max response: active compounds read low
How it was run: as §1

[6] = test system: HACAT; test: qHTS assay to identify novel small-molecules to repurpose for Merkel cell carcinoma treatment (AID 1296009); settings: MCC and control cell lines, CellTiter-Glo viability, 72 h; at 44.8 µM (top of the series) unless noted
How it was run: (§2)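 qHTS format: cells treated with library compounds in DMSO across 8 (NPC) or 11 (MIPE) concentrations. Readout after 72 hr at 37 degree celsius was CellTiter-Glo luminescence.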

[7] = test system: HEK293T; test: as above; settings: MCC and control cell lines, CellTiter-Glo viability, 72 h; at 44.8 µM (top of the series) unless noted
How it was run: as §2

[8] = test system: TAB165; test: qHTS profiling for inhibitors of Plasmodium falciparum proliferation (AID 504749);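 further: 0% = DMSO vehicle and full inhibition = artemisinin control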; settings: P. falciparum in erythrocytes, SYBR Green DNA, 72 h; series mostly up to 28.7 µM
How it was run: (§3)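 Parasite proliferation within erythrocytes, 72 h exposure. Endpoint: SYBR Green I fluorescence after overnight lysis at room temperature. Controls: 0.29 uM artemisinin, DMSO.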

[9] = test system: W2; test: as above; settings: P. falciparum in erythrocytes, SYBR Green DNA, 72 h; series mostly up to 28.7 µM
How it was run: as §3

[10] = test system: CRL-7250; test: qHTS assay to identify novel small-molecules to repurpose for Merkel cell carcinoma treatment (AID 1296009); settings: MCC and control cell lines, CellTiter-Glo viability, 72 h; at 44.8 µM (top of the series) unless noted
How it was run: as §2
Further: nearly all actives have a fitted effect of over 60% in size.

CN(C)[C@@H]1C(=O)C(C(N)=O)=C(O)[C@@]2(O)C(=O)C3=C(O)c4c(O)cccc4[C@@](C)(O)[C@H]3[C@H](O)[C@@H]12
inactive: max response [1] -1.31% | outcome [2] | outcome [3] | max response [4] -7.87% and 0.265% and -1.24% | max response [5] 4.97% | outcome [6] | outcome [7]

CCC(=O)OC1CCC2C3CCC4=CC(=O)CC[C@@]4(C)C3CC[C@]12C (stereo partly specified)
inactive: max response [1] -4.7% | outcome [2] | outcome [3] | outcome [4] | max response [5] 4.81% | outcome [6] | outcome [7]

CCCC[N+]1(C)[C@H]2CC(OC(=O)[C@H](CO)c3ccccc3)C[C@H]1[C@H]1O[C@H]12 (stereo partly specified)
inactive: max response [1] -3.26% | max response [2] -1.83% | outcome [3] | max response [4] -2.74% | max response [5] -3.27% | outcome [6]

C1CCC(NC2CCCCC2)CC1
inactive: Potency [8] | Potency [9] | outcome [1] | max response [2] 2.36% | max response [3] 3.35% | max response [4] 6.25% | max response [5] -2.97% | outcome [10]

O=[N+]([O-])c1c(Cl)c(Cl)cc(Cl)c1Cl
inactive: max response [1] -4.27% | max response [2] 4.07% | outcome [3] | max response [4] -18.1% | outcome [5] | outcome [6] inactive [at 92 µM]

CC(=O)NCCc1c[nH]c2ccccc12
inactive: max response [1] -10.8% | max response [2] -1.55% | outcome [3] | outcome [4] | outcome [5] | outcome [6] inactive [at 92 µM]

CSCC[C@@H](NC(=O)[C@@H](Cc1ccccc1)NC(=O)CNC(=O)CNC(=O)[C@@H](N)Cc1ccc(O)cc1)C(=O)O
inactive: max response [1] 2.24% | max response [2] 3.52% | outcome [3] | max response [4] 3.04% | max response [5] 2.68% | outcome [6]
